In ChEMBL document CHEMBL1157539, “Thousands of chemical starting points for antimalarial lead identification” (Nature, 2010) one finds Inhibition data, which are given here for 40 compounds.

The Inhibition is the percentage by which the read-out fell short of the control.

The test system of the first test is Plasmodium falciparum. Kind of test: GSK_TCMDC: Inhibition of Plasmodium falciparum 3D7 in whole red blood cells, using parasite LDH activity as an index of growth. Test compounds present at 2uM. The format is functional.
For the compound `CCN(CCCN1CCCCC1)c1cc(C)nc(Nc2ccc(C(F)(F)F)cc2)n1.O=C(O)C(F)(F)F`, the Inhibition is 100%.

The compound `CCCCSc1ccc2nc(-c3c[nH]c4ccc(C#N)cc34)cn2c1` registered an Inhibition of 94%.

`O=S(=O)(Nc1cccc(CCN2CCC(N3CCCCC3)CC2)c1)c1cccc2ccccc12` yielded an Inhibition of 99%.

`CCOC(=O)c1c(C)n(-c2ccc(Cl)cc2)c2ccc(OC(=O)C=Cc3ccccc3)cc12` displayed an Inhibition of 99%.

Compound `O=C(c1cc(-c2ccccc2O)on1)N1CCN(C(c2ccccc2)c2ccccc2)CC1` showed an Inhibition of 97%.

With `CCOC(=O)c1c(NC(=O)c2ccccc2)sc2c(O)c(CNC3CCCCC3)ccc12`, the Inhibition is 99%.

Compound `Cl.c1ccc(Oc2ccc(Nc3nncc4ccccc34)cc2)cc1` had an Inhibition of 86%.

In turn, `O=C(Nc1cccc(CN2CCN(Cc3ccc(O)cc3)CC2)c1)c1ccc(-c2ccccc2)cc1.O=C(O)C(F)(F)F` had an Inhibition of 100%.

`CCOc1ccc(C(C)NC(=O)Cc2ccccc2F)cc1OCC` (stereo not given): the Inhibition is 96%.

`CC(=O)c1ccc2cc(C(=O)NC3CCC(CCN4CCc5ccc(-c6noc(C)n6)cc5CC4)CC3)[nH]c2c1.Cl` (stereo not given) came in with an Inhibition of 81%.

Consider `Cc1cccc2nc(-c3ccc(-c4ccc(CN5CCN(c6ccc(C#N)cn6)CC5)cc4)s3)[nH]c12.O=C(O)C(F)(F)F`, for which the Inhibition is on record as 98%.

Turning to `O=c1cc(NCCC(CNCc2ccoc2)NCc2cc(Br)cc(Br)c2)[nH]c2ccccc12` (stereo not given), the Inhibition was found to be 92%.

In turn, `CC(C)c1ccc(C(NC(=O)C2CCCCC2)c2ccc3cccnc3c2O)cc1` (stereo not given) had an Inhibition of 89%.

Regarding `COc1ccc2nccc([C@@H](O)CN3CCC(NCCOc4ccccc4[N+](=O)[O-])CC3)c2c1.O=C(O)C(=O)O`, the Inhibition came out at 100%.

`Cc1ccccc1C1CCN(c2ccc(C(=O)Nc3ccccc3)cn2)CC1.O=C(O)C(F)(F)F` gave an Inhibition of 95%.

The compound `CC(C)CN(C)Cc1ccc(-c2ccc(-c3nc4ccccc4[nH]3)s2)cc1` yielded an Inhibition of 97%.

Regarding `N=C(N)NC(=O)Nc1cc(Cl)c(Cl)c(Cl)c1`, the Inhibition is reported as 100%.

With `CC(C)(C)NC(=O)c1ccc(Oc2ccc(OC(F)(F)F)cc2)c(NC(=O)C(C)(C)C)c1`, the Inhibition stood at 89%.

`CN1CCc2cc(O)c(NS(=O)(=O)c3ccc(-c4ccc(Cl)cc4)cc3)cc2CC1.Cl` had an Inhibition of 100%.

As for `Cc1ccc(NC(=O)c2ccc3ncccc3c2)cc1OC1CCN(C(C)C)C1.O=C(O)C(F)(F)F` (stereo not given), the Inhibition is 95%.

In turn, `Nc1nccc(-c2ccc3c(-c4cccc(F)c4)cnc(N)c3c2)n1` came in with an Inhibition of 93%.

For `COc1ccc(S(=O)(=O)N(CCCN2CCN(C)CC2)Cc2csc(-c3ccc(CNCc4ccccc4)cc3)n2)cc1.O=C(O)C(F)(F)F`, the Inhibition was 88%.

Take `O=C(Nc1cccc(-c2ccc(-c3nc4ccccc4[nH]3)cc2)c1)Nc1ccc(F)c(F)c1F`: the Inhibition is given as 100%.

In the case of `CCOC(=O)CCCOc1c(OC)cc(Cc2cnc(N)nc2N)cc1OC`, the Inhibition worked out at 96%.

Compound `O=C(NCCCCN1CCN(c2cccc(Cl)c2Cl)CC1)c1ccc2c(c1)CCN(C1CCC1)CC2` came in with an Inhibition of 95%.

With `O=S1(=O)C=C(c2ccccc2)CC1`, the Inhibition was found to be 97%.

In turn, `COc1cc(Nc2ccc3cc(S(=O)(=O)N4CCCCC4C)ccc3n2)cc(OC)c1OC` (stereo not given) returned an Inhibition of 88%.

For the compound `COc1ccc2c(N/N=C/c3ccccc3[N+](=O)[O-])ccnc2c1`, the Inhibition is given as 100%.

Take `CCc1cc(NC(=O)Nc2ccnc3ccccc23)ccc1OC.Cl`: the Inhibition is given as 85%.

As for `COc1ccc(-c2nc3cccnc3n2CC(=O)Nc2c(C)cc(C)cc2C)c(OC)c1`, the Inhibition is 91%.

Compound `Cc1ccc(Nc2nc3cc(N(C)c4ccnc(Nc5cccc(CS(C)(=O)=O)c5)n4)ccc3o2)cc1.O=C(O)C(F)(F)F` yielded an Inhibition of 90%.

For `CCCCCCCCCN(CCC)C(=O)[C@@H]1OC(C(=O)OC(c2ccccc2)c2ccccc2)=C[C@H](NC(=O)OC(C)(C)C)[C@H]1NC(C)=O`, the Inhibition is 91%.

Take `O=C(O)C(F)(F)F.c1ccc(CCNCc2cccc(-c3ccc(CNc4ccc5ncccc5c4)cc3)c2)cc1`: the Inhibition was 93%.

As to `N#Cc1ccc(CN2CCC(Oc3ccc(NC(=O)c4cccs4)cc3Cl)C2)cc1.O=C(O)C(F)(F)F` (stereo not given), the Inhibition worked out at 96%.

Compound `O=C(Nc1ccc2ccccc2c1)N1CCC(NCc2cccc([N+](=O)[O-])c2)CC1.O=C(O)C(F)(F)F` registered an Inhibition of 98%.

`COc1ccc(CCN(Cc2cccs2)C(=O)c2cc3sccc3n2C)cc1OC`: the Inhibition was determined as 94%.

`Cc1ccc(Cn2cnc3cc(C(=O)Nc4ccc(-c5cccc(CN(C)C)c5)cc4)ccc3c2=O)o1` returned an Inhibition of 99%.

`CC(NC(=O)c1cc(-c2ccccc2)nc2c1cnn2C(C)C)C1CC1` (stereo not given) returned an Inhibition of 100%.

`CCOC(=O)c1cn(CC)c2cc(N3CCCCC3)c(F)cc2c1=O` came in with an Inhibition of 97%.

In turn, `Cl.N#Cc1cccc(-c2ccc(C(=O)Nc3ccc4c(c3)CCN(C3CCC3)CC4)cn2)c1` gave an Inhibition of 96%.

Another test has as its system Plasmodium falciparum. Kind of test: GSK_TCMDC: Inhibition of Plasmodium falciparum Dd2 in whole red blood cells, using parasite LDH activity as an index of growth. Test compounds present at 2uM. The test is classed as functional.
Compound `CCN(CCCN1CCCCC1)c1cc(C)nc(Nc2ccc(C(F)(F)F)cc2)n1.O=C(O)C(F)(F)F` displayed an Inhibition of 99%.

For `CCCCSc1ccc2nc(-c3c[nH]c4ccc(C#N)cc34)cn2c1`, the Inhibition was 37%.

`O=S(=O)(Nc1cccc(CCN2CCC(N3CCCCC3)CC2)c1)c1cccc2ccccc12` displayed an Inhibition of 63%.

In turn, `CCOC(=O)c1c(C)n(-c2ccc(Cl)cc2)c2ccc(OC(=O)C=Cc3ccccc3)cc12` gave an Inhibition of 92%.

`O=C(c1cc(-c2ccccc2O)on1)N1CCN(C(c2ccccc2)c2ccccc2)CC1` registered an Inhibition of 88%.

`CCOC(=O)c1c(NC(=O)c2ccccc2)sc2c(O)c(CNC3CCCCC3)ccc12` displayed an Inhibition of 98%.

For `Cl.c1ccc(Oc2ccc(Nc3nncc4ccccc34)cc2)cc1`, the Inhibition was found to be 82%.

In the case of `O=C(Nc1cccc(CN2CCN(Cc3ccc(O)cc3)CC2)c1)c1ccc(-c2ccccc2)cc1.O=C(O)C(F)(F)F`, the Inhibition stood at 67%.

As for `CCOc1ccc(C(C)NC(=O)Cc2ccccc2F)cc1OCC` (stereo not given), the Inhibition was 44%.

The compound `CC(=O)c1ccc2cc(C(=O)NC3CCC(CCN4CCc5ccc(-c6noc(C)n6)cc5CC4)CC3)[nH]c2c1.Cl` (stereo not given) gave an Inhibition of 45%.

Turning to `Cc1cccc2nc(-c3ccc(-c4ccc(CN5CCN(c6ccc(C#N)cn6)CC5)cc4)s3)[nH]c12.O=C(O)C(F)(F)F`, the Inhibition is recorded as 44%.

`O=c1cc(NCCC(CNCc2ccoc2)NCc2cc(Br)cc(Br)c2)[nH]c2ccccc12` (stereo not given) came in with an Inhibition of 28%.

Compound `CC(C)c1ccc(C(NC(=O)C2CCCCC2)c2ccc3cccnc3c2O)cc1` (stereo not given) yielded an Inhibition of 70%.

`COc1ccc2nccc([C@@H](O)CN3CCC(NCCOc4ccccc4[N+](=O)[O-])CC3)c2c1.O=C(O)C(=O)O` had an Inhibition of 98%.

`Cc1ccccc1C1CCN(c2ccc(C(=O)Nc3ccccc3)cn2)CC1.O=C(O)C(F)(F)F` displayed an Inhibition of 94%.

Regarding `CC(C)CN(C)Cc1ccc(-c2ccc(-c3nc4ccccc4[nH]3)s2)cc1`, the Inhibition was found to be 76%.

Compound `N=C(N)NC(=O)Nc1cc(Cl)c(Cl)c(Cl)c1` had an Inhibition of 100%.

As for `CC(C)(C)NC(=O)c1ccc(Oc2ccc(OC(F)(F)F)cc2)c(NC(=O)C(C)(C)C)c1`, the Inhibition is given as 2%.

`CN1CCc2cc(O)c(NS(=O)(=O)c3ccc(-c4ccc(Cl)cc4)cc3)cc2CC1.Cl` returned an Inhibition of 3%.

As to `Cc1ccc(NC(=O)c2ccc3ncccc3c2)cc1OC1CCN(C(C)C)C1.O=C(O)C(F)(F)F` (stereo not given), the Inhibition came out at 37%.

Compound `Nc1nccc(-c2ccc3c(-c4cccc(F)c4)cnc(N)c3c2)n1` showed an Inhibition of 44%.

As to `COc1ccc(S(=O)(=O)N(CCCN2CCN(C)CC2)Cc2csc(-c3ccc(CNCc4ccccc4)cc3)n2)cc1.O=C(O)C(F)(F)F`, the Inhibition worked out at 86%.

With `O=C(Nc1cccc(-c2ccc(-c3nc4ccccc4[nH]3)cc2)c1)Nc1ccc(F)c(F)c1F`, the Inhibition is 38%.

As to `CCOC(=O)CCCOc1c(OC)cc(Cc2cnc(N)nc2N)cc1OC`, the Inhibition was found to be 7%.

For the compound `O=C(NCCCCN1CCN(c2cccc(Cl)c2Cl)CC1)c1ccc2c(c1)CCN(C1CCC1)CC2`, the Inhibition turned out to be 31%.

The compound `O=S1(=O)C=C(c2ccccc2)CC1` registered an Inhibition of 44%.

`COc1cc(Nc2ccc3cc(S(=O)(=O)N4CCCCC4C)ccc3n2)cc(OC)c1OC` (stereo not given) showed an Inhibition of 78%.

With `COc1ccc2c(N/N=C/c3ccccc3[N+](=O)[O-])ccnc2c1`, the Inhibition is recorded as 97%.

Consider `CCc1cc(NC(=O)Nc2ccnc3ccccc23)ccc1OC.Cl`, for which the Inhibition is listed as 24%.

Take `COc1ccc(-c2nc3cccnc3n2CC(=O)Nc2c(C)cc(C)cc2C)c(OC)c1`: the Inhibition was determined as 21%.

In the case of `Cc1ccc(Nc2nc3cc(N(C)c4ccnc(Nc5cccc(CS(C)(=O)=O)c5)n4)ccc3o2)cc1.O=C(O)C(F)(F)F`, the Inhibition amounted to 16%.

In turn, `CCCCCCCCCN(CCC)C(=O)[C@@H]1OC(C(=O)OC(c2ccccc2)c2ccccc2)=C[C@H](NC(=O)OC(C)(C)C)[C@H]1NC(C)=O` yielded an Inhibition of 49%.

The compound `O=C(O)C(F)(F)F.c1ccc(CCNCc2cccc(-c3ccc(CNc4ccc5ncccc5c4)cc3)c2)cc1` gave an Inhibition of 27%.

The compound `N#Cc1ccc(CN2CCC(Oc3ccc(NC(=O)c4cccs4)cc3Cl)C2)cc1.O=C(O)C(F)(F)F` (stereo not given) had an Inhibition of 95%.

`O=C(Nc1ccc2ccccc2c1)N1CCC(NCc2cccc([N+](=O)[O-])c2)CC1.O=C(O)C(F)(F)F` registered an Inhibition of 0%.

`COc1ccc(CCN(Cc2cccs2)C(=O)c2cc3sccc3n2C)cc1OC`: the Inhibition is listed as 97%.

For `Cc1ccc(Cn2cnc3cc(C(=O)Nc4ccc(-c5cccc(CN(C)C)c5)cc4)ccc3c2=O)o1`, the Inhibition is recorded as 39%.

In turn, `CC(NC(=O)c1cc(-c2ccccc2)nc2c1cnn2C(C)C)C1CC1` (stereo not given) had an Inhibition of 88%.

`CCOC(=O)c1cn(CC)c2cc(N3CCCCC3)c(F)cc2c1=O` yielded an Inhibition of 96%.

`Cl.N#Cc1cccc(-c2ccc(C(=O)Nc3ccc4c(c3)CCN(C3CCC3)CC4)cn2)c1` displayed an Inhibition of 5%.
